C-LANA FP – blocks KSHV LANA C-terminal domain binding to DNA; MBP-C-LANA/FAM-LBS DNA binding, fluorescence polarization; inhibition, % at 9 µM; 340,000 compounds, 0.078% hits; AID 504423;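 active = highest replicate inhibition at or above 60% at 9 µM, even if other replicates fall short; inactive = all replicates below 60% inhibition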;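 note: 0% = neutral control wells and 100% = 4 µM acridine orange control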
Cardiac RTF inh – cardiac RTF calcium desensitization | P19429+P45379 | 340,000 compounds, 0.12% hits | IANBD-labeled cardiac RTF, Ca2+ fluorescence | AID 493244 | inhibition, % at 7.15 µM;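 active = inhibition above the mean inhibition of all tested compounds plus 3 SD, cut at about 17% in these data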;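 note: assay run at fixed EC70 calcium of 1.6 mM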
RTF Ca sens act – cardiac RTF calcium sensitization; P19429+P45379; IANBD-labeled TnC RTF fluorescence at EC20 calcium; 0% EC20 calcium, 100% full calcium; activation, % at 7.2 µM; 340,000 compounds, 0.24% hits;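 active = activation above the mean over all tested compounds plus 3 SD, cut at about 30% in these data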;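 note: rise in fluorescence read as greater calcium sensitivity of cardiac thin filaments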
Keap1-Nrf2 PPI – inhibitors of human Keap1-Nrf2 protein-protein interaction; Q14145; Keap1 Kelch-Nrf2 peptide fluorescence polarization, 1536-well; inhibition, % at 9.4 µM; 340,000 compounds, 0.15% hits; AID 504523; in the data active = inhibition above about 12%;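 note: human Keap1 Kelch domain with fluorescein labeled Nrf2 9mer peptide probe; 0% = neutral control wells and 100% = peptide positive control; higher means more block of Keap1 binding to Nrf2 peptide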
Target sequence (Q14145 whole entry, looked up, the tested form may be a part): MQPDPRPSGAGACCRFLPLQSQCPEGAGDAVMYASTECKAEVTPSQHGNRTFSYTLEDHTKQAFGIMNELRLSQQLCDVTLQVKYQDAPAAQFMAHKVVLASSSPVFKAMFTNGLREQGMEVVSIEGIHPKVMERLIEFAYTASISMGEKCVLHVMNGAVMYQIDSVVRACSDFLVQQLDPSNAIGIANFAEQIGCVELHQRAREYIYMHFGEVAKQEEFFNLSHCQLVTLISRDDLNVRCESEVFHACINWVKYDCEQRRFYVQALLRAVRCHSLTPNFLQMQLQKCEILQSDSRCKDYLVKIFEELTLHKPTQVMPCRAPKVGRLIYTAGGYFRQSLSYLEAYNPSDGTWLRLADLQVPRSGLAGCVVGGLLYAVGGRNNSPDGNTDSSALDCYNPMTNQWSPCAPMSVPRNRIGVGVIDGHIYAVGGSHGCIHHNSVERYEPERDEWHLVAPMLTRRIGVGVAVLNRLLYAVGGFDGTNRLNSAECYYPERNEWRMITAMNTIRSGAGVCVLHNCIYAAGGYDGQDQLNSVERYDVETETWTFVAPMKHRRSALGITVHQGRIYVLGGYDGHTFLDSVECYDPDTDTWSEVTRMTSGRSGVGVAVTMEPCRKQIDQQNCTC
LANA-H2A inh – blocks KSHV LANA binding to histone H2A/H2B; Q9QR71; cell-free LANA-H2A/H2B peptide, fluorescence polarization; inhibition, % (test concentration not listed); 320,000 compounds, 0.6% hits; in the data active = inhibition mostly above about 10%, no sharp cut-off; inactive = mostly below about 6.7%
Active calls of the source: *; i = inactive; · = no result shown; + = active, no number. Hits are enriched below; roughly 0.98% of the tested compounds scored in any of these assays.

SMILES	C-LANA FP	Cardiac RTF inh	RTF Ca sens act	Keap1-Nrf2 PPI	LANA-H2A inh
N#Cc1cc(Oc2ccccc2)c(-n2nnc3ccccc32)cc1C#N	0	3	5	-4	26*
CCN(CC)c1ccc(/C=C/c2cccc[n+]2C)c(OC)c1	-47	-96	75*	-135	-105
COc1cc(CNC(C)c2ccccc2)cc(Cl)c1OCC(=O)Nc1ccccc1 (stereo not given)	1	3	-1	1	2
COc1ccc(N2C(=O)CSC23C(=O)N(CC(=O)NC2CCCC2)c2ccccc23)cc1 (stereo not given)	0	-10	-1	-2	3
CCc1ccc(C(=O)N/N=C/c2ccc(Cl)cc2Cl)nc1	·	·	·	·	40*
Cc1ccccc1OCC(=O)N/N=C/c1ccccn1	2	4	6	-2	27*
Cc1cccc(OCc2nnc(SC(C)C(=O)O)n2-c2ccccc2)c1 (stereo not given)	1	-15	5	3	-1
O=C(NCc1cccc(Cl)c1)c1ccc2c(c1)SC1=NS(=O)(=O)CCN12	1	2	0	-2	16*
CCCC(=O)Nc1ccccc1NC(C)=O	3	3	-3	1	18*
O=C(COc1ccc(Br)cc1Cl)NC(=S)N1CCc2ccccc21	1	-9	-4	1	0
O=C(CCN1CCOCC1)Nc1ccc(Cl)cc1	-2	-8	-3	1	0
Nc1cc(S(=O)(=O)O)cc([N+](=O)[O-])c1O	81*	-7	-5	-3	1
O=[N+]([O-])c1ccc(N2CCN(S(=O)(=O)c3ccccc3)CC2)cc1NCc1ccco1	·	·	·	·	4
CCOC(=O)C1C(=O)CC(C)(O)C(C(=O)OCC)C1c1ccc2c(c1)OCO2 (stereo not given)	1	-6	-3	2	178*
COc1cc2c(cc1OC)-c1cc3ccc4c(c3c[n+]1CC2)OCO4	43	-77	54*	5	-11
O=C(NCC(c1ccco1)N1CCc2ccccc2C1)C(=O)Nc1cc(F)ccc1F (stereo not given)	1	-8	-11	1	-3
CCCCCCN1C=CC=C/C1=C/C=C(C#N)C#N	4	-13	9	-2	10*
CSCCC(NS(=O)(=O)c1ccc(Cl)c(Cl)c1)C(=O)O (stereo not given)	0	6	0	2	17*
CCCCN1C(=O)C(NC(=O)CC(C)C)(C(F)(F)F)C2=C1CC(C)(C)CC2=O (stereo not given)	0	-1	1	-8	-4
Cc1ccc(-c2noc(C3CCCN(C(=O)c4c(F)cccc4F)C3)n2)cc1 (stereo not given)	-1	-7	2	-9	-2
Cc1[nH]nc(SCC(=O)NCc2ccccc2)c1[N+](=O)[O-]	-1	-7	1	-2	·
O=c1c(CO)cc(CO)cc(CO)c1O	3	-17	1	-7	0
CCOc1ccc(OCC)c(NC(=O)C2CCN(c3cnccn3)CC2)c1	0	-3	2	-3	2
CCc1noc(C)c1C(=O)N1CCCC(C(=O)c2ccc(OC)c(F)c2)C1 (stereo not given)	0	-2	-5	3	14*
CC(C)(C)C1(C)OC(=O)C(=Cc2ccc(OCC(=O)Nc3ccccc3)cc2)C(=O)O1 (stereo not given)	1	11	0	-11	25*
SMILES	C-LANA FP	Cardiac RTF inh	RTF Ca sens act	Keap1-Nrf2 PPI	LANA-H2A inh
NC(=O)C1CCN(c2nc(-c3cccnc3)cs2)CC1	18	-9	1	13*	3
CCOc1ccc(/C=C2\CCCc3c2nc2ccccc2c3C(=O)O)cc1OC	148*	i	767*	114*	121*
O=c1cc(-c2ccccc2Cl)oc2ccc([N+](=O)[O-])c(O)c12	0	-4	-5	-5	-2
CCCC(=O)Nc1nn(CCC)c2nc3ccccc3cc12	0	-3	2	-5	15*
CC(C)C(=O)Nc1ncc(Cc2ccccc2Cl)s1	1	8	0	3	-1
Brc1cccc(-c2n[nH]c(-c3ccccc3)n2)c1	0	-1	1	-1	17*
O=c1c2ccccc2nc(SCc2ccc([N+](=O)[O-])cc2)n1-c1ccccc1	1	-2	-1	0	1
O=C(CNC(=O)C1CCCCC1)OCn1nnc2ccccc2c1=O	0	-2	-2	3	15*
Cc1ccc(S(=O)(=O)NCCCNS(C)(=O)=O)cc1	1	-2	-6	0	4
COC(=O)CCC(=O)Nc1sc(Cc2ccccc2)c(C)c1C(N)=O	0	9	2	-4	22*
CC[C@@]1(C(=O)OC)N[C@H](CN(C)S(=O)(=O)c2ccc(C(C)(C)C)cc2)[C@@H]2C(=O)N(Cc3ccccc3)C(=O)[C@@H]21	-3	-11	-5	-4	69*
Cc1ccc(NC(=O)CSc2nc(N)cc(N)n2)cc1S(=O)(=O)N1CCOCC1	0	-1	0	1	19*
CCn1c(O)c(/C=C2\C=NN=C2c2ccc(C)cc2)sc1=S	3	-12	-5	0	2
Cc1ccc(SCc2nc(N)nc(Nc3ccccc3C)n2)c(C)c1	-2	-6	-6	-1	64*
CC(OC(=O)c1cc2ccccc2cc1O)C(=O)Nc1ccc(S(N)(=O)=O)cc1 (stereo not given)	0	-8	5	2	-4
Nc1cccc2c(O)cccc12	0	-2	-1	-5	4
CCCc1cc(=O)[nH]c(SCC(=O)NC(=O)NC2CCCC2)n1	-1	0	-3	-2	-1
CCc1sc(C(=O)Nc2cccnc2)cc1Br	-1	1	-1	-2	0
Cc1cc(NC(=O)C2CCN(C(=O)c3ccco3)CC2)ccc1Br	0	-16	4	1	0
CC[C@]12c3[nH]c4ccccc4c3CCN1C(=O)C(CC(=O)NCC13CC4CC(CC(C4)C1)C3)C[C@@H]2C(=O)N1CCN(C(=O)C2CC2)CC1 (stereo not given in full)	-2	-5	5	-4	+
COc1cc(OC)c(OC)cc1/C=C1\Oc2cc(OCC(=O)N3Cc4ccccc4C[C@H]3C(=O)O)ccc2C1=O	-31	-66	32*	-88	-7
COc1ccc(N2CCN(C(=O)c3ccc4ccccc4n3)CC2)cc1	1	-31	-5	0	16*
CCOCC(=O)NCc1ccc2c(c1)OCO2	-1	0	-5	-6	2
CN(C)c1ccc(S(=O)(=O)N2CCCCC2)cc1NC(=O)C1=COCCO1	-1	-4	-5	-1	-2
O=C(CCOc1ccccc1)Nc1ccc([N+](=O)[O-])cc1	0	-7	0	-4	15*
COc1ccc(/C=C2\C(=O)NCC(=O)N2Cc2ccccc2)cc1	0	4	8	-4	2
